# Results as given in the supplement of paper PMC8975748.
# Where a name gives a salt, the structure may show the parent alone.
# Test system: Saccharomyces cerevisiae BY4741 SeMeCo community
# Assay: z-score of subpopulation abundance vs DMSO median, subpopulation auxotrophic for UM; higher = larger share of this subpopulation than in DMSO controls
# Conditions: 10 µM; 24 h; SM minimal medium; subpopulation (auxotrophy): UM
# Experimental: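 Fluorescent four-plasmid SeMeCo (self-establishing metabolically cooperating S. cerevisiae BY4741 community; plasmids pH-mRuby2, pL-mWasabi, pU-eCFP, pM-TagRFP657) was grown 24 h in minimal SM medium with each Selleck FDA-approved drug at 10 µM in 384-well plates. Cells were fixed and imaged by high-content confocal microscopy. For each auxotrophic subpopulation (and the prototroph), a z-score gives the deviation from the DMSO vehicle-control population median.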
row,SMILES,z-score of subpopulation abundance
1,C=CN1CCCC1=O.II [Povidone iodine],0.16
2,CC[C@@]1(O)C(=O)OCc2c1cc1n(c2=O)Cc2cc3ccccc3nc2-1 [Camptothecin],0.1
3,C[C@@H]1O[C@@H](O[C@H]2C[C@@H](O)[C@]3(CO)[C@H]4[C@H](O)C[C@]5(C)[C@@H](C6=CC(=O)OC6)CC[C@]5(O)[C@@H]4CC[C@]3(O)C2)[C@H](O)[C@H](O)[C@H]1O [Ouabain],0.06
4,CC(=O)O[C@H]1C[C@@H]2CC[C@@H]3[C@H](CC[C@@]4(C)[C@H]3C[C@H]([N+]3(C)CCCCC3)[C@@H]4OC(C)=O)[C@@]2(C)C[C@@H]1[N+]1(C)CCCCC1 [Pancuronium dibromide],-0.06
5,C[CH2][Hg][S]c1ccccc1C(=O)[O-].[Na+] [Thimerosal],6.06
6,COc1cc2c(cc1OC)C1CC(=O)C(CC(C)C)CN1CC2 (stereo not given) [Tetrabenazine (Xenazine)],-0.68
7,Cc1cc(C(C#N)c2ccc(Cl)cc2)c(Cl)cc1NC(=O)c1cc(I)cc(I)c1O (stereo not given) [Closantel],-0.03
8,COc1ccc(C(CN(C)C)C2(O)CCCCC2)cc1 (stereo not given) [Venlafaxine],0.35
9,CC(C)N(CCC(C(N)=O)(c1ccccc1)c1ccccn1)C(C)C (stereo not given) [Disopyramide],-0.64
10,O=c1cccc2n1C[C@@H]1CNC[C@H]2C1 [Cytisine],-0.6
11,CN1[C@@H]2CC[C@H]1C[C@@H](OC(=O)[C@H](CO)c1ccccc1)C2 [Hyoscyamine],-0.14
12,CC[C@H]1CN2CC[C@]3(C(=O)Nc4ccccc43)[C@@H]2C[C@@H]1/C(=C\OC)C(=O)OC [Rhynchophylline],1.19
13,CC(C)(O)C(Cl)(Cl)Cl [Chlorobutanol],0.14
14,CN(C)[C@@H]1C(=O)C(C(N)=O)=C(O)[C@@]2(O)C(=O)C3=C(O)c4c(O)cccc4[C@@](C)(O)[C@H]3C[C@@H]12 [Tetracycline HCl],0.64
15,CCN(CC)CCOC(=O)C(O)(c1ccccc1)c1ccccc1 [Benactyzine hydrochloride],0.21
16,C[N+]1(C)[C@@H]2C[C@@H](OC(=O)[C@H](CO)c3ccccc3)C[C@H]1[C@@H]1O[C@@H]12 [Methscopolamine],1.32
17,N[C@@H]1C[C@H]1c1ccccc1 [Tranylcypromine (2-PCPA) HCl],-0.34
18,CN(C)C(=O)Oc1cccc([N+](C)(C)C)c1 [Neostigmine Bromide],-0.71
19,C[N+]12CCC(CC1)C(OC(=O)C(O)(c1ccccc1)c1ccccc1)C2 (stereo not given) [Clidinium Bromide],-0.38
20,CC[N+](C)(CC)CCOC(=O)C(O)(c1ccccc1)c1ccccc1 [Methylbenactyzine Bromide],-0.66

row,SMILES,z-score of subpopulation abundance
1,COc1ccc2[nH]cc(CCN)c2c1 [5-Methoxytryptamine],1.16
2,COc1ccc2c3c([nH]c2c1)C(C)=NCC3 [Harmaline],-9.37
3,CCC1=C[C@H]2CN3CCc4c([nH]c5ccccc45)[C@](C(=O)OC)(C2)[C@H]13 [Catharanthine],0.1
4,CN[C@@H]1[C@@H](O)[C@@H](O[C@@H]2[C@@H](O)[C@H](O[C@H]3O[C@H](CN)CC[C@H]3N)[C@@H](N)C[C@H]2N)OC[C@]1(C)O.CN[C@@H]1[C@@H](O)[C@@H](O[C@@H]2[C@@H](O)[C@H](O[C@H]3O[C@H]([C@@H](C)N)CC[C@H]3N)[C@@H](N)C[C@H]2N)OC[C@]1(C)O.CN[C@@H]1[C@@H](O)[C@@H](O[C@@H]2[C@@H](O)[C@H](O[C@H]3O[C@H]([C@@H](C)NC)CC[C@H]3N)[C@@H](N)C[C@H]2N)OC[C@]1(C)O [Gentamicin Sulfate],-0.75
5,CNC1CC(N)C(O)C(OC2OC(CO)C(O)C3OC4(OC(C(N)CO)C(O)C(O)C4O)OC23)C1O (stereo not given) [Hygromycin B],0.06
6,NCCc1c[nH]c2ccc(O)cc12 [Serotonin HCl],-0.02
7,CN[C@@H]1[C@@H](O)[C@@H](O[C@@H]2[C@@H](O)[C@H](O[C@H]3O[C@H]([C@@H](C)O)[C@@H](O)[C@H](O)[C@H]3N)[C@@H](N)C[C@H]2N)OC[C@]1(C)O [Geneticin (G418 Sulfate)],-0.56
8,C[N+](C)(C)CCCCCCCCCC[N+](C)(C)C [Decamethonium Bromide],0.35
9,CN(C)[C@@H]1C(=O)C(C(N)=O)=C(O)[C@@]2(O)C(=O)C3=C(O)c4c(O)ccc(Cl)c4[C@@](C)(O)[C@H]3C[C@@H]12 [Chlortetracycline HCl],-0.66
10,C[C@@H]1CC[C@H]2[C@@H](C)C(=O)O[C@@H]3O[C@@]4(C)CC[C@@H]1[C@]32OO4 [Artemisinin],-0.66
11,COC(=O)C1=CCCN(C)C1 [Arecoline HBr],0.61
12,CN1[C@@H]2CC[C@H]1C[C@@H](OC(=O)C(CO)c1ccccc1)C2 (stereo not given in full) [Atropine sulfate monohydrate],0.69
13,NC(=O)CN1CCCC1=O [Piracetam],0.74
14,CN1C(=O)COc2c(C(=O)NC3CN4CCC3CC4)cc(Cl)cc21 (stereo not given) [Azasetron HCl],0.66
15,Nc1ccncc1 [4-Aminopyridine],-0.05
16,Oc1cc(Cl)ccc1Oc1ccc(Cl)cc1Cl [Triclosan],-2.84
17,CC[C@@H](C(N)=O)N1CCCC1=O [Levetiracetam],-0.62
18,O=C(O[C@H]1C[C@H]2CC[C@@H](C1)[N+]21CCCC1)C(O)(c1ccccc1)c1ccccc1 [Trospium chloride],-0.43
19,COc1ccc2c(c1)[C@]13CCCC[C@@H]1[C@H](C2)N(C)CC3 [Dextromethorphan hydrobromide hydrate],-0.52
20,C=C[C@H]1CN2CC[C@H]1C[C@H]2[C@H](O)c1ccnc2ccccc12 [Cinchonidine],0.45
